PolyA inh – inhibitors of polyadenylation in S. cerevisiae | 300,000 compounds, 0.02% hits | activity score, % at 12 µM | S. cerevisiae SKY197-pL101 polyadenylation reporter, beta-gal luminescence; efflux-impaired pdr1/pdr3 knockout yeast; score 100 = 6 SD above DMSO;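 active means lowest replicate activity score at least 50, where 100 means six control SD above control mean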;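 further: yeast exposed to compound for 9 h at 30 °C; higher score means more reporter readthrough which indicates perturbed polyadenylation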
EBNA-1 inhibitor – blocks EBNA-1 binding to DNA. EBNA-1 DNA binding, fluorescence polarization. inhibition, % at 14.8 µM. 300,000 compounds, 0.34% hits; in the data active means inhibition above about 28%
dFosB activator – activators of mouse delta FosB homodimer | P13346 | purified delta FosB, TAMRA-CDK5 oligo fluorescence polarization; percent of positive-control signal above neutral wells | activation, % at 25 µM | 340,000 compounds, 0.99% hits | AID 493131;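 active means mean activation above about 17%, with every replicate also reaching it, limit read from the data, passing the limit was not always enough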
Target sequence (P13346 whole entry, looked up): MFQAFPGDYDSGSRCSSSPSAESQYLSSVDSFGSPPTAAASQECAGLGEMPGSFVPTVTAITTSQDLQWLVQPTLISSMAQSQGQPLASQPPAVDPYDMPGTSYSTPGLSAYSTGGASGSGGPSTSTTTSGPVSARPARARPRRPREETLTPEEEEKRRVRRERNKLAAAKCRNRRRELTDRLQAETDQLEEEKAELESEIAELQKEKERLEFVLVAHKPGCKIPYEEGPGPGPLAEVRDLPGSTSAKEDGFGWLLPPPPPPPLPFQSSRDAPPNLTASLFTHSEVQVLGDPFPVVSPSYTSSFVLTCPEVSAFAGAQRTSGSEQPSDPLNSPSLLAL
NALP3 yeast inh – blocks the NALP3 inflammasome reconstituted in yeast | Yeast reconstituted NLRP3/ASC/caspase-1, beta-gal luminescence, 24 h | inhibition, % at 10 µM | 330,000 compounds, 0.39% hits;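 active means inhibition of 50% or more; inactive means inhibition below 50%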;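 further: plate controls were induced DMSO wells for no effect and uninduced yeast grown without galactose for full effect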
ZTA DNA inh – ZTA (EBV) inhibition in EBNA-1 counter-screen; P03206; ZTA-DNA binding, fluorescence polarization; inhibition, % at 11 µM; 320,000 compounds, 0.15% hits; in the data active means inhibition above about 33%
NALP1 yeast inh – NALP1 inhibition | inhibition, % at 10 µM | S. cerevisiae NALP1/ASC/caspase-1 growth, X-gal OD620, 72 h | 280,000 compounds, 0.61% hits | AID 2071; in the data active means inhibition mostly above about 24%, no sharp cut-off; inactive means mostly below about 32%
* marks the source's active call; other numbers are inactive results. In the library only some 2.2% were active in any assay of this set; here they are far more common.

How did COc1ccc(Nc2nc(N3CCCC3)c3ccccc3n2)cc1 do in these assays?
PolyA inh: -16.6; EBNA-1 inhibitor: 2.4; dFosB activator: 59.1*; NALP3 yeast inh: 35.8; ZTA DNA inh: -0.7; NALP1 yeast inh: 18.3

What do the screens show for `COc1ccccc1N(C)S(=O)(=O)c1ccc(C(=O)NCc2ccccc2CN2CCCC2)cc1`?
dFosB activator: -13.1

What do the screens show for `COc1ccc(/C=C\C(=O)NCC(=O)N/N=C/c2cccc(OC)c2O)cc1`?
PolyA inh: 18.0; EBNA-1 inhibitor: 6.4; dFosB activator: 46.5*; NALP3 yeast inh: 1.3; ZTA DNA inh: 7.7; NALP1 yeast inh: -23.2

Results for c1ccc2c(c1)Nc1cc3ccccc3cc1O2 ?
dFosB activator: -3.0

What do the screens show for `CCCNc1c(NS(=O)(=O)c2ccc(Br)cc2)c(=O)oc2ccccc12`?
PolyA inh: -24.2; EBNA-1 inhibitor: -1.5; dFosB activator: 45.7*; NALP3 yeast inh: 6.9; ZTA DNA inh: 5.5; NALP1 yeast inh: -0.1

How did O=C(N/N=C/c1cc(Br)ccc1O)c1ccccc1Cl do in these assays?
PolyA inh: -0.8; EBNA-1 inhibitor: 2.3; dFosB activator: -2.7; NALP3 yeast inh: 16.8; ZTA DNA inh: 0.9; NALP1 yeast inh: 59.1*

What do the screens show for `Cc1ccccc1C(=O)NN1C(=O)CSC1=S`?
PolyA inh: -7.1; EBNA-1 inhibitor: -7.0; dFosB activator: 4.5; NALP3 yeast inh: -6.1; ZTA DNA inh: -2.5; NALP1 yeast inh: -1.9

How did COC(=O)c1cccc(NC(=O)C(C)(C)C)c1 do in these assays?
PolyA inh: -19.9; EBNA-1 inhibitor: -8.0; dFosB activator: 0.9; NALP3 yeast inh: 21.3; ZTA DNA inh: -1.4; NALP1 yeast inh: 0.9

Results for CN(C)S(=O)(=O)c1ccc(Cl)c(C(=O)NC2=NCCS2)c1 ?
PolyA inh: 5.4; EBNA-1 inhibitor: -5.9; dFosB activator: -2.0; NALP3 yeast inh: 3.0; ZTA DNA inh: -2.8; NALP1 yeast inh: 17.0

Results for COc1ccc(S(=O)(=O)N2CCC(NC(=O)C3CCCCC3)CC2)cc1 ?
PolyA inh: 17.0; EBNA-1 inhibitor: -9.2; dFosB activator: -0.2; NALP3 yeast inh: 22.4; ZTA DNA inh: 4.7; NALP1 yeast inh: 1.8

How did Cc1cc(C(=O)COC(=O)c2cccc(O)c2)c(C)n1C1CC1 do in these assays?
dFosB activator: -7.4; NALP3 yeast inh: 8.2; ZTA DNA inh: -4.7

What do the screens show for `CCC(/C=C1\Sc2ccc(OC)cc2N1CC)=C\c1sc2ccc(OC)cc2[n+]1CCCS(=O)(=O)[O-]`?
PolyA inh: 0.0; EBNA-1 inhibitor: 56.4*; dFosB activator: 134.0*; NALP3 yeast inh: 19.8; ZTA DNA inh: 104.3*; NALP1 yeast inh: 3.0

How did Cc1nc2ccc(C(=O)NCc3ccc4c(c3)OCO4)cc2s1 do in these assays?
PolyA inh: 111.7*; EBNA-1 inhibitor: -18.0; dFosB activator: -13.2; NALP3 yeast inh: -0.8; ZTA DNA inh: 5.2; NALP1 yeast inh: 3.5

How did CCOC(=O)C(NS(=O)(=O)c1ccccc1)(C(F)(F)F)P(=O)(OCC(C)C)OCC(C)C (centres undefined) do in these assays?
PolyA inh: -16.7; EBNA-1 inhibitor: 5.5; dFosB activator: 1.7; NALP3 yeast inh: 8.1; ZTA DNA inh: -9.5; NALP1 yeast inh: 34.4*

How did CCOC(=O)/C=C/C(=O)OCC(=O)Nc1ccc(Cl)cc1Cl do in these assays?
PolyA inh: -3.0; EBNA-1 inhibitor: 15.3; dFosB activator: -6.3; NALP3 yeast inh: -5.7; ZTA DNA inh: -1.5; NALP1 yeast inh: 28.2*

How did CSc1ncccc1C(=O)OCC(=O)N1CCc2ccccc21 do in these assays?
dFosB activator: -6.9; NALP3 yeast inh: 4.5

What do the screens show for `COc1ccc(C2NCCc3c2[nH]c2ccccc32)cc1COc1ccc(F)cc1` (centres undefined)?
PolyA inh: 2.8; EBNA-1 inhibitor: 9.1; dFosB activator: 61.8*; NALP3 yeast inh: 18.9; ZTA DNA inh: 6.8; NALP1 yeast inh: 41.6
